# A selection: hits, their analogues and other compounds. The true share with any hit is near 4.1%.
# CaV13 ICDI inh = Disruptors of the CACNA1D IQ motif to Ca2+-dependent inactivation inhibitor domain association, primary screening, Förster resonance energy transfer in intact living …; actives 0.098% (n = 340,000); HEK cells, CFP/YFP FRET ICDI-IQ, plate reader, 10 min; percent FRET-ratio fall versus neutral wells; inhibition, % at 12.3 µM;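 active = mean replicate inhibition of at least 30% and at least 1% of replicates passing that level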;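 also: 0% = median of the neutral control wells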
# PfM18AAP inh = PfM18AAP inhibitors, malaria aminopeptidase, primary screen, biochemical, QFRET, recombinant enzyme; M18 aspartyl aminopeptidase (Plasmodium falciparum 3D7); H-Glu-NHMec fluorogenic cleavage; actives 1.2% (n = 290,000); inhibition, % at 7.35 µM;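 active = inhibition above the campaign mean inhibition over all tested compounds plus 3 SD, cut at about 28% in these data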;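 also: 0% = plate median of test compound wells and 100% = 2 mM ZnCl2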
# PolyA inh = polyadenylation inhibitors in yeast reporter cells, primary screen, luminescence, S. cerevisiae. S. cerevisiae SKY197-pL101 polyadenylation reporter, beta-gal luminescence; efflux-impaired pdr1/pdr3 knockout yeast; score 100 = 6 SD above DMSO. activity score, % at 12 µM. actives 0.02% (n = 300,000). AID 1875, 2009;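 active = lowest replicate activity score at least 50, where 100 means six control SD above control mean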;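 also: yeast exposed to compound for 9 h at 30 °C; higher score means more reporter readthrough which indicates perturbed polyadenylation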
# IDE act = human IDE activators in live cells, primary screen, fluorescence polarization, HEK cells, FAbeta-B substrate | activation, % at 5.96 µM | actives 0.073% (n = 340,000) | FAbeta-B cleavage; 0% vehicle, 100% cell-free pure enzyme wells | Insulin-degrading enzyme (Homo sapiens), P14735;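 active = activation above the mean of all tested compounds plus 3 SD, set per screening campaign, cut at about 17% in these data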
# Target sequence (P14735 whole entry, looked up): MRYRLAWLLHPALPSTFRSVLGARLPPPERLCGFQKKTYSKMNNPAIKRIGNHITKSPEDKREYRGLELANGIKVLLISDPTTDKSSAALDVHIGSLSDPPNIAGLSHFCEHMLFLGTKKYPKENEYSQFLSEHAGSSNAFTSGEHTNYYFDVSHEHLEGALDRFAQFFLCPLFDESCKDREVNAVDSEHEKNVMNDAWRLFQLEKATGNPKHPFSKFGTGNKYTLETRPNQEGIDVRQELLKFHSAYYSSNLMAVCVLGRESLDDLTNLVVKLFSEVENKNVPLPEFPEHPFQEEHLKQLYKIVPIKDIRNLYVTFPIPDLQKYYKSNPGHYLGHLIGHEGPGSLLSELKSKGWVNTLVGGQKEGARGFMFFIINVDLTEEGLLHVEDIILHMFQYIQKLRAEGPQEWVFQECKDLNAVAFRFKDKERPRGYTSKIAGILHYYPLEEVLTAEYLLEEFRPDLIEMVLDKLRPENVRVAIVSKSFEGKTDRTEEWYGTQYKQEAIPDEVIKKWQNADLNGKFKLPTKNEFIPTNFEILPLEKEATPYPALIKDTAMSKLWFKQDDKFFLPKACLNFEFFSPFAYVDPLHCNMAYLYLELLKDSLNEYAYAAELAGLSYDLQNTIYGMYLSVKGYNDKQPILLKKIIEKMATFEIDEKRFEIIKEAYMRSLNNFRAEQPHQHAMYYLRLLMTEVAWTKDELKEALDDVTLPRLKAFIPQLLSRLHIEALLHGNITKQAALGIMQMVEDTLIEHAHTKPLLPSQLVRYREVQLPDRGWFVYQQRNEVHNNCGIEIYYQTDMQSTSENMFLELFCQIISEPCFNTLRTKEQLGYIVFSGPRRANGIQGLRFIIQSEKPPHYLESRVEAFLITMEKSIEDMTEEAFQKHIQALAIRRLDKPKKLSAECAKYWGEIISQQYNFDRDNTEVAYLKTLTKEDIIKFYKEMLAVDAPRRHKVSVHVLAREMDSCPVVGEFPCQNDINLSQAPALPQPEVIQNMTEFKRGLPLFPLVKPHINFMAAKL
# ALR inh = inhibitors of human ALR sulfhydryl oxidase, primary screen, biochemical, H2O2 detection, HRP-luminol luminescence, single point | FAD-linked sulfhydryl oxidase ALR (Homo sapiens), P55789 | purified ALR, DTT oxidation | inhibition, % (concentration not given with the values) | actives 3.8% (n = 290,000) | AID 485317, 2010;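 active = mean replicate inhibition above about 79%, with every replicate also reaching it, limit read from the data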
# IDE inh = human IDE inhibitors in live cells, primary screen, fluorescence polarization, HEK cells, FAbetaB substrate. inhibition, % at 5.59 µM. AID 434962, 2010. actives 0.41% (n = 320,000). FAbetaB cleavage. Insulin-degrading enzyme (Homo sapiens), P14735;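 active = percent inhibition above the average of all tested compounds plus 3 SD, set per screening campaign, cut at about 16% in these data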;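 also: IDE supplied by intact live HEK cells; FP after avidin binding of uncleaved biotin substrate so inhibition keeps polarization high; 0% = DMSO wells and 100% = 60 µM reference IDE inhibitor Ii1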
# An asterisk follows results filed as active; ? = inconclusive; . = no result given; + = active, no number.
SMILES,CaV13 ICDI inh,PfM18AAP inh,PolyA inh,IDE act,ALR inh,IDE inh
O=S1(=O)CC(N2CCCCC2)CN1CCc1ccccc1 (stereo not drawn),-6.6,.,.,.,.,.
COCCN(CC1CCCN(C2Cc3ccccc3C2)C1)C(=O)CSC (stereo not drawn),-20.8,4.0,7.0,4.8,-8.8,6.2
COc1ccc(N2CCN(c3nc4ccccn4c(=O)c3C=O)CC2)cc1,-3.1,3.9,-15.7,9.2,?,2.0
Oc1ccc(N2Cc3ccccc3C2)cc1,.,5.1,-7.9,-2.3,83.7*,6.9
C#CCOCCOCCOCCNc1nc(N2CCN(C(=O)CCCCCCCCCCNC(=O)Cn3cc(C[C@@H](C)O)nn3)CC2)nc(N2CCN(C(=O)CCCCCCCCCCNC(=O)[C@H](CO)n3cc(CCCSC)nn3)CC2)n1,-11.7,.,.,3.5,-11.8,2.6
COc1cccc(-c2nc(-c3ccccc3)c(-c3ccccc3)[nH]2)c1OCC(=O)O,-1.9,3.5,-1.6,3.6,4.6,.
O=C(NCc1ccc(Cl)cc1)C1C2C=CC3(CN(Cc4cccnc4)C(=O)C13)O2 (stereo not drawn),-7.3,-15.2,6.3,-8.8,-0.3,1.8
Cc1oc(-c2ccccc2F)nc1CS(=O)(=O)CC(=O)N1CCCCCC1,-6.3,-4.7,-6.4,-0.8,10.4,-5.1
NC(=O)C1C(c2ccccc2)=C1c1ccccc1,-5.7,-9.9,13.0,6.0,96.6*,3.1
O=C1NCCOc2ccccc21,-12.4,.,.,.,.,.
Cc1cc(C(=O)NNc2ccc(Cl)cc2)no1,-20.6,18.0,-30.8,10.2,?,-5.6
CC1CCN(C(=O)c2[nH]cnc2C(=O)NCc2ccccc2)CC1,-4.8,.,.,-9.4,5.4,5.6
CCCCN1C=C(C(=O)OC)C(c2ccccc2Cl)C(C(=O)OC)=C1,+,0.3,-10.5,-2.1,11.4,4.1
Cc1cc2c3c([nH]c2cc1S(=O)(=O)N1CCC2(CC1)OCCO2)CCCC3=O,-4.0,-8.0,-0.9,0.8,-2.0,1.8
O=C(NC1CCCCC1)C1c2ccccc2OCC(=O)N1CCCN1CCOCC1 (stereo not drawn),-0.9,.,.,.,.,.
CC1(C)CC(=O)C2=C(C1)Nc1ccccc1NC2c1ccc([N+](=O)[O-])cc1 (stereo not drawn),-6.5,.,1.7,3.3,97.9*,-4.1
COc1ccc2nc(N3CCCC3)[nH]c2c1,-8.8,15.0,5.3,6.4,96.0*,-0.5
Cc1cc(Nc2ccccc2)n(-c2ccccc2)n1,-0.5,3.7,2.2,-5.4,97.7*,0.6
COCCCn1c(C)csc1=Nc1cccnc1,-3.1,8.0,-4.1,-1.0,60.5,1.1
CCOc1cccc2c1OC1(C)CC2NC(=O)N1c1cccc(C(=O)N2CCN(c3ccccn3)CC2)c1 (stereo not drawn),-2.2,8.7,22.8,-4.0,1.7,-1.1
Cc1cc(=O)oc2cc(OCc3ccc(C(=O)N4CCN(c5ccccc5)CC4)cc3)ccc12,-5.0,-0.4,-3.6,3.4,-1.5,0.2
CC1CCN(c2ccc3nnc(CCC(=O)N4CCN(c5ccccc5F)CC4)n3n2)CC1,-13.1,5.2,-7.3,1.2,-0.1,2.9
COC(CNC(=O)c1coc2nc3ccccc3nc12)OC,-4.7,10.1,23.2,-3.5,-3.6,-1.1
Cc1ccc(F)cc1NC(=O)COC(=O)COc1ccc(C#N)cc1,-6.6,.,-6.4,-0.2,.,3.7
Cc1[nH]c2ccccc2c1C(c1ccncc1)N1CCC(C)CC1 (stereo not drawn),-19.6,0.7,2.9,1.4,96.6*,-4.5
SMILES,CaV13 ICDI inh,PfM18AAP inh,PolyA inh,IDE act,ALR inh,IDE inh
COc1cccc(NC(=O)C2C3C=CC(O3)C2C(=O)NCc2cccnc2)c1 (stereo not drawn),-6.5,-6.6,6.0,0.9,98.0*,-3.7
Cc1oc(-c2ccccc2Cl)nc1CS(=O)(=O)CC(=O)N1CCOCC1,-4.7,-1.4,-12.2,0.5,98.1*,8.5
O=C(CCN1CCCCO1)N1CCCC(Nc2ccc(F)cc2)C1 (stereo not drawn),-5.8,-0.9,-11.2,1.9,94.7*,1.1
CCc1nnc(NC(=O)CC23CC4CC(CC(Br)(C4)C2)C3)s1,-4.9,-1.6,7.2,1.8,4.3,6.0
COc1ccc(/C=N/Nc2nc(N3CCCC3)nc(N3CCCC3)n2)cc1O,-3.6,-8.4,-4.5,0.6,99.2*,-5.3
Cc1cc(C)n2c(NC3CCCC3)c(-c3cc4ccccc4o3)nc2n1,-9.9,.,.,.,.,.
CC(C)(C)c1csc(NC(=O)c2c(F)c(F)c(F)c(F)c2F)n1,-19.4,4.0,12.5,-3.7,97.7*,2.0
O=[N+]([O-])c1ccccc1N/N=C/c1c[nH]c2ccccc12,0.8,-6.6,-56.7,6.1,5.1,-5.7
COc1cccc(-c2nc(CS(=O)(=O)CC(=O)NCCN3CCOCC3)c(C)o2)c1,-7.1,-4.9,18.0,-1.6,99.0*,6.0
O=C(NC1CC1)c1ccc2snnc2c1,-6.3,-0.8,10.8,-3.4,.,3.1
Cc1ccc(NC2CCCN(C(=O)CCN3CCOCC3)C2)cc1C (stereo not drawn),.,6.6,14.1,7.4,98.6*,1.4
COc1cc(N)c(Cc2nccc3cc(OC)c(OC)cc23)cc1OC,-5.4,9.3,-0.2,1.8,88.4*,4.3
CCCCN(CCCNC(=O)C1CCN(S(=O)(=O)CC)CC1)c1ccccc1,-1.9,-0.2,-5.1,-2.4,98.7*,-6.5
CC(=O)NCCn1c(SCc2ccccc2F)nc2ccccc2c1=O,-5.8,-3.8,4.5,-1.1,-5.3,6.3
Cc1ccc2occ(/C=N/NC(=O)[C@@H](N)Cc3ccccc3)c(=O)c2c1,-1.5,11.0,-12.9,2.6,4.7,3.0
OCCN1CCN(CCCN2c3ccccc3Sc3ccc(C(F)(F)F)cc32)CC1,-4.4,0.7,-17.9,3.2,97.9*,0.7
N#Cc1cc2[nH]c3ccccc3c2[n+](-c2ccc([N+](=O)[O-])cc2)c1N,-17.7,-5.8,-4.9,1.8,-26.7,1.7

# Screens: PubChem, several laboratories
